# Reference: PubChem BioAssay (EPA / NIEHS)
# Activity calls are given as the source filed them. How the source made its calls: active means hit-call score of the fitted dose curve at least 0.9, where 1 is the maximum; inactive means score below 0.9.
# Read-out: UDP glucuronosyltransferase (UGT1A1), UGT1A1 (gene 54658)
# Test: LTEA_HepaRG_UGT1A1: Life Technologies and Expression Analysis (LTEA) Assay for UDP glucuronosyltransferase (UGT1A1) using HepaRG (AID 2283538)
# Conditions: mRNA level, 48 h; actives raise or lower the signal
# Protocol: LTEA_HepaRG is a cell based, multiplexed-readout assay that uses HepaRG, a human liver cell line, with measurements taken at 48 hours after chemical dosing on a 96-well plate.LTEA_HepaRG_UGT1A1 is one of 102 assay component(s) measured in the LTEA HepaRG cell culture assay. It is a marker of Steatosis/NR mediated metabolism.Data from the assay component LTEA_HepaRG_UGT1A1 was analyzed into 1 endpoint. This assay endpoint, LTEA_HepaRG_UGT1A1, was analyzed with bidirectional fitting relative to DMSO as the negative control and baseline of activity. Using a type of inducible reporter, measures of mRNA induction for gain or loss-of-signal activity can be used to understand regulation of transcription factor activity. To generalize the intended target to other relatable targets, this assay endpoint is annotated to the transferase intended target family, where the subfamily is glucuronosyltransferase.
# A total of 1060 chemcials from the ToxCast library were tested in eight-point concentration-response experiments. Cell culture and cytotoxicity assays were conducted at Thermo Fisher Scientific's Custom Services facility (Madison, WI). A single lot of human HepaRG cells (Thermo Fisher Scientific, Frederick, MD) was used for the cell culture experiments. 96-well format collagen type I coated plates of human HepaRG cells were prepared using established methods. Briefly, cryopreserved HepaRG cells were thawed, plated at a density of approximately 100,000 cells/well in HepaRG Thaw, Plate, and General Purpose media (HPRG770, Thermo Fisher Scientific), and incubated for 48 hours. 0.5% DMSO was selected as vehicle control to balance the requisite need of DMSO in HepaRG cultures to maintain differentiation (for example, baseline metabolism, proportions of hepatocytes vs. cholangiocytes), while enabling further hepatic receptor pathway activation (for example, PXR and CAR) in response to chemical exposure. 48 hours after plating, the culture medium was replaced with HepaRG Serum-Free Incudtion Media. Cells were exposed to each test chemical in duplicate and maintained in CO2 incubators for another 48 hours. Chemical plates were thawed to room temperature and 200x concentrations of treatment groups were prepared. 8-point conentration-reponse curves were made with the highest exposure at 100 uM, followed by half-log dilutions, all in 0.5% DMSO. Each test plate contained variouse controls, induction positive controls (1mM phenobarbital), cytotoxicity positive controls ([…] aflatoxin B1), vehicle controls (0.5% DMSO), and total lysis controls (0.5% DMSO). Cell morphology images were taken using an Essen IncuCyte FLR automated microscope, with six 96-well plates imaged in about 24 minutes. Images were captured and exported and JPEG files. Spent culture media was transfered to black-well plates for the LDH assay, and remaining media was sorted at -80 C for later use. Cells were treated with RLT buffer and frozen until shipped for gene expression analysis. Total RNA was isolated from the cell suspension in 75 uL of Buffer RLT (Qiagen, Germantown, MD 20874) by Quintiles/Expression Analysis (Durham, NC) using a custom isolation procedure. Total RNA from each plate well was transferred to a preamplification plate. Fluidigm's 96.96 Dynamic ArrayTM (Fluidigm, Amsterdam, the Netherlands) technology was used for gene expression analyses by quantitative reverse transcription polymerase chain reaction (qRT-PCR, performed by Quintiles/Expression Analysis, Durham, NC)89. Standard TaqManTM Assays (Applied Biosystems/ThermoFisher Scientific, Foster City, CA) were used to assess the expression of 93 genes selected based on their selectivity and sensitivity to important hepatic receptors known to be modulated by environmental chemicals; importance in human hepatocyte functionality; and hepatotoxicity. […]
SMILES,AC50,outcome
Nc1c(Cl)cc([N+](=O)[O-])cc1Cl,11.4 µM (active),
CNc1cnn(-c2cccc(C(F)(F)F)c2)c(=O)c1Cl,16.1 µM (active),
CSc1nnc(C(C)(C)C)c(=O)n1N,9.92 µM (active),
CC[C@H](C)[C@H]1O[C@]2(C=C[C@@H]1C)C[C@@H]1C[C@@H](C/C=C(\C)[C@@H](O[C@H]3C[C@H](OC)[C@@H](O[C@H]4C[C@H](OC)[C@@H](NC)[C@H](C)O4)[C@H](C)O3)[C@@H](C)/C=C/C=C3\CO[C@@H]4[C@H](O)C(C)=C[C@@H](C(=O)O1)[C@]34O)O2,12.7 µM (active),
CCOP(=S)(OCC)Oc1cc(C)nc(C(C)C)n1,10.5 µM (active),
CCCOc1nn(C(=O)NS(=O)(=O)c2ccccc2C(=O)OC)c(=O)n1C,,inactive
C[Si](Cn1cncn1)(c1ccc(F)cc1)c1ccc(F)cc1,66.3 µM (active),
CCOP(=S)(OCC)Oc1ccc2c(C)c(Cl)c(=O)oc2c1,3.4 µM (active),
CCCCOC(=O)c1ccccc1C(=O)O,17 µM (active),
COP(=O)(OC)C(O)C(Cl)(Cl)Cl (stereo not given),0.0534 µM (active),
CNC(=O)Oc1cccc2c1OC(C)(C)O2,,inactive
Cc1cc(C2CC2)nc(Nc2ccccc2)n1,50 µM (active),
COP(=O)(NC(C)=O)SC (stereo not given),,inactive
COc1ccc(C(=CC(=O)N2CCOCC2)c2ccc(Cl)cc2)cc1OC,11.1 µM (active),
COP(=O)(OC)SCn1c(=O)oc2cc(Cl)cnc21,9.92 µM (active),
CC(C)[C@H](C(=O)O[C@H](C#N)c1cccc(Oc2ccccc2)c1)c1ccc(Cl)cc1,23.8 µM (active),
CC(C1CC1)C(O)(Cn1cncn1)c1ccc(Cl)cc1 (stereo not given),,inactive
CCc1cccc(CC)c1N(COC)C(=O)CCl,66.5 µM (active),
COc1cccc(C(=O)NN(C(=O)c2cc(C)cc(C)c2)C(C)(C)C)c1C,2.32 µM (active),
CCC(=O)Nc1ccc(Cl)c(Cl)c1,26.7 µM (active),

SMILES,AC50,outcome
CCC(=NOC/C=C/Cl)C1=C(O)CC(C2CCOCC2)CC1=O (stereo not given),,inactive
CCOP(=O)(OCC)Oc1cc(C)nc(C(C)C)n1,,inactive
CC(Oc1cccc(Cl)c1)C(=O)O (stereo not given),10.1 µM (active),
Cc1ccn2nc(S(=O)(=O)Nc3c(F)cccc3F)nc2n1,,inactive
C#CCC1=C(C)C(OC(=O)C2C(C=C(C)C)C2(C)C)CC1=O (stereo not given),,inactive
CN(C)NC(=O)CCC(=O)O,,inactive
FC(F)C(F)(F)OCC(Cn1cncn1)c1ccc(Cl)cc1Cl (stereo not given),38.1 µM (active),
CCOP(=S)(OCC)Oc1ccc([N+](=O)[O-])cc1,10.6 µM (active),
CCCSP(=O)(OCC)Oc1ccc(Br)cc1Cl (stereo not given),15.1 µM (active),
CN(C)[C@@H]1C(=O)C(C(N)=O)=C(O)[C@@]2(O)C(=O)C3=C(O)c4c(O)cccc4[C@@](C)(O)[C@H]3[C@H](O)[C@@H]12,,inactive
CON=C(C(=O)OC)c1ccccc1CON=C(C)c1cccc(C(F)(F)F)c1,6.06 µM (active),
COc1cc(OC)nc(Sc2cccc(Cl)c2C(=O)O)n1,,inactive
CCOP(=S)(Oc1cnc(C(C)(C)C)nc1)OC(C)C (stereo not given),,inactive
CCCCSP(=O)(SCCCC)SCCCC,,inactive
Cc1nn(-c2cc(NS(C)(=O)=O)c(Cl)cc2Cl)c(=O)n1C(F)F,18.4 µM (active),
CN(C)C(=O)Nc1cccc(C(F)(F)F)c1,1.22 µM (active),
CCCSP(=O)(OCC)SCCC,22.8 µM (active),
CCc1cccc(C)c1N(C(=O)CCl)C(C)COC (stereo not given),20.5 µM (active),
CCc1cnc(C2=NC(C)(C(C)C)C(=O)N2)c(C(=O)O)c1 (stereo not given),,inactive
CCOC(=O)CC(SP(=O)(OC)OC)C(=O)OCC (stereo not given),,inactive
